Measurements from paper PMC5540273 (PLoS ONE, 2017).

Assays:
Details in all cases: concentration: 1 μM,replicates: in singlicate; n = 1
DCAMKL2 = system: T1, DCAMKL2
T1 construct: gene DCLK2

DCAMKL3 = system: T2, DCAMKL3
T2 construct: gene DCLK3

DDR1 = system: DDR1
DDR2 = system: DDR2
DLK = system: T3, DLK
T3 construct: gene MAP3K12

DMPK2 = system: T4, DMPK2
T4 construct: gene CDC42BPG

DMPK = system: DMPK
DRAK1 = system: T5, DRAK1
T5 construct: gene STK17A

DRAK2 = system: T6, DRAK2
T6 construct: gene STK17B

DYRK1A = system: DYRK1A
DYRK1B = system: DYRK1B
DYRK2 = system: DYRK2
EGFR = system: EGFR
EIF2AK1 = system: EIF2AK1
EPHA1 = system: EPHA1
EPHA2 = system: EPHA2
EPHA3 = system: EPHA3
EPHA4 = system: EPHA4
EPHA5 = system: EPHA5
EPHA6 = system: EPHA6
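Also: KINOMEscan kinase panel screen.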

Structure (SMILES) | %Inh (DCAMKL2) [%] | %Inh (DCAMKL3) [%] | %Inh (DDR1) [%] | %Inh (DDR2) [%] | %Inh (DLK) [%] | %Inh (DMPK2) [%] | %Inh (DMPK) [%] | %Inh (DRAK1) [%] | %Inh (DRAK2) [%] | %Inh (DYRK1A) [%] | %Inh (DYRK1B) [%] | %Inh (DYRK2) [%] | %Inh (EGFR) [%] | %Inh (EIF2AK1) [%] | %Inh (EPHA1) [%] | %Inh (EPHA2) [%] | %Inh (EPHA3) [%] | %Inh (EPHA4) [%] | %Inh (EPHA5) [%] | %Inh (EPHA6) [%]
Cl.Oc1cc(-c2nc(-c3ccccc3)[nH]c2-c2ccncc2)ccc1Cl [SB-386023] | 0 | 0 | 92.7 | 83 | 0 | 0 | 0 | 0 | 0 | 0 | 0 | 5 | 20 | 0 | 59 | 0 | 5 | 0 | 23 | 36
Cc1cc(C(=O)Nc2ccc(Oc3ccc4nc(NC(=O)C5CC5)cn4n3)cc2)nn1-c1ccccc1 | 2 | 20 | – | 100 | 12 | 0 | 0 | 0 | 0 | 0 | 0 | 0 | 0 | 0 | 45 | 29 | 0 | 48 | 6 | 46
CCN(CC)CCCCNc1ncc2cc(-c3c(Cl)cccc3Cl)c(NC(=O)NC(C)(C)C)nc2n1 | 0 | 14 | 99.7 | 100 | 86 | 0 | 4 | 0 | 5 | 0 | 1 | 0 | – | 46 | 99.6 | 99.6 | 99.4 | 91.5 | 95.9 | 95.6
CN(C)CCOc1ccc(-c2cc(-c3c[nH]nc3-c3ccccn3)ccn2)cc1 [GW835314] | 1 | 1 | 0 | 0 | 8 | 0 | 0 | 18 | 9 | 1 | 22 | 17 | 28 | 93.7 | 18 | 10 | 18 | 90 | 5 | 84
Cl.Cl.Nc1nc(-c2ccc3c(N)n[nH]c3c2)cc(N2CCCC(NC(=O)c3ccccc3)C2)n1 (centres unmarked) [GSK2286775] | 0 | 0 | 26 | 0 | 1 | 1 | 0 | 75 | 0 | 9 | 18 | 80 | 28 | 0 | 13 | 0 | 0 | 15 | 0 | 6
Cl.Cl.NC[C@H](Cc1ccc(C(F)(F)F)cc1)NC(=O)c1cc(Br)c(-c2ccnc3[nH]ccc23)s1 [GSK1487252] | 0 | 75 | 8 | 0 | 8 | 64 | 0 | 18 | 0 | 35 | 41 | 33 | 30 | 0 | 26 | 14 | 0 | 19 | 0 | 29
C=CC(=O)Nc1cc2c(Nc3ccc(F)c(Cl)c3)ncnc2cc1OCCCN1CCOCC1 [GW781483] | 1 | 10 | 71 | 44 | 0 | 6 | 20 | 2 | 5 | 11 | 23 | 17 | – | 11 | 25 | 0 | 13 | 5 | 7 | –
Cl.Cl.NC[C@H](CC1CCCCC1)NC(=O)c1cc(Br)c(-c2ccnc3[nH]ccc23)s1 [GSK1581427] | 14 | 0 | 0 | 0 | 0 | 98.3 | 91.7 | 14 | 0 | 55 | 71 | 67 | 23 | 0 | 42 | 12 | 0 | 13 | 0 | 25
CCN(CC)CCOc1ccc(Nc2ncc3cc(-c4c(Cl)cccc4Cl)c(=O)n(C)c3n2)cc1 [SB-601273] | 41 | 0 | 100 | 100 | 96.4 | 95.4 | 24 | 43 | 21 | 0 | 14 | 11 | – | 96.9 | 100 | 100 | 96.6 | 100 | 99.8 | 97.9
Cc1occc1-c1nc(N)c(OC[C@@H](N)Cc2c[nH]c3ccccc23)cc1-c1cc2c(C)n[nH]c2cn1 [GSK1660450] | 19 | 56 | 10 | 0 | 13 | 86 | 99.1 | 0 | 0 | 100 | 91.6 | 92.1 | 97.2 | 12 | 16 | 13 | 30 | 14 | 0 | 32
Cc1cc2cn[nH]c2cc1-c1cccc2c(N)c(C(N)=O)nnc12 | 37 | 98.8 | 0 | 0 | 98.8 | 7 | 0 | 47 | 27 | 13 | 0 | 23 | 56 | 26 | 17 | 0 | 0 | 8 | 89 | 0
O=C(NCCCN1CCOC1=O)c1cnc(NCc2cc(Cl)ccc2Cl)nc1NC1CCCC1 | 1 | 18 | 0 | 11 | 37 | 0 | 0 | 0 | 0 | 0 | 21 | 0 | 0 | 0 | 12 | 25 | 0 | 14 | 17 | 28
CN(C)CC(O)COc1ccc(Nc2nccc(-c3cnn4nc(N5CCOCC5)ccc34)n2)cc1 (centres unmarked) [GW767488] | 61 | 64 | 0 | 0 | 61 | 17 | 20 | 99.7 | 93.1 | 73 | 69 | 87 | 17 | 42 | 34 | 0 | 9 | 8 | 9 | 0
Cc1n[nH]c2ccc(-c3cc(OC[C@@H](N)Cc4ccccc4)cnc3-c3ccoc3)cc12.O=C(O)C(F)(F)F.O=C(O)C(F)(F)F [GSK507358] | 0 | 0 | 0 | 0 | 15 | 50 | 92.8 | 0 | 0 | 29 | 49 | 40 | 87 | 0 | 5 | 0 | 43 | 0 | 0 | 4
Cc1ccc2c(-c3ccncc3)c(-c3ccc(F)cc3)nn2c1.Cl [GW461484] | 0 | 0 | 76 | 80 | 29 | 77 | 11 | 0 | 0 | 0 | 4 | 9 | 43 | 0 | 10 | 8 | 13 | 0 | 0 | 5
C[C@@H]1CCN(C(=O)CC#N)C[C@@H]1N(C)c1ncnc2[nH]ccc12 | 14 | 99.1 | 0 | 0 | 0 | 0 | 24 | 11 | 5 | 0 | 0 | 0 | – | 6 | 6 | 0 | 0 | 0 | 0 | 0
Cc1ccc(-n2nc(C(C)(C)C)cc2NC(=O)Nc2ccc(OCCN3CCOCC3)c3ccccc23)cc1 [GW839464] | 0 | 34 | – | – | 7 | 40 | 4 | 0 | 11 | 0 | 100 | 14 | 33 | 0 | 52 | – | – | 6 | 0 | 23
CCn1c(-c2nonc2N)nc2c(C#CC(C)(C)O)nc(OCCN)cc21.Cl.Cl [GSK902056] | 0 | 40 | – | 5 | 0 | 0 | 0 | 0 | 0 | 25 | 4 | 0 | 24 | 8 | 19 | 19 | 21 | 15 | 0 | 11
C[C@H]1Oc2cc(cnc2N)-c2c(nn(C)c2C#N)CN(C)C(=O)c2ccc(F)cc21 | 91.8 | 15 | – | 3 | 2 | 0 | 0 | 2 | 0 | 0 | 6 | 0 | 9 | 0 | 53 | 48 | 0 | 1 | 24 | 33
